Results from PubChem BioAssay AID449762 (Southern Research Specialized Biocontainment Screening …, 2010).
Screen size: about 330,000 compounds; about 1,900 (0.58%) were called active. Roughly 4% stayed inconclusive and do not appear here. The list is a sample of the results. Results with a measured potency or affinity are listed apart. Values without a mark were called inactive. Rule as the data show it: inconclusive = inhibition above about 70% without an active follow-up result; inactive = below that.

experiment: M. tuberculosis growth inhibition, HTS (AID 449762);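 also: bacterial growth assessed after seven days of incubation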; conditions: M. tuberculosis H37Rv growth inhibition, 7H9 media; at 25 µM; hits give high values

Row | Compound | inhibition
1 | O=[N+]([O-])c1ccc(C2CN=C(Nc3ccccc3)S2)cc1 (stereo not given) | 0.07%
2 | CC1CN=C(Nc2ccccc2)S1 (stereo not given) | 1.32%
3 | Cc1cc2c(OCC(O)CN3CCCCC3)cccc2[nH]1 (stereo not given) | -0.02%
4 | COc1cc(C(=O)ONC(=O)c2ccc(OC(F)F)cc2)cc(OC)c1OC | 0.02%
5 | O=C(NCc1ccc(Cl)cc1)C1CCCN(c2cnccn2)C1 (stereo not given) | 3.46%
6 | O=C(COc1ccc(S(=O)(=O)N2CCOCC2)cc1Cl)NCCN1CCOCC1 | 0.71%
7 | COc1ccc(-c2csc(-n3ncc(-c4ccccn4)c3N)n2)cc1 | 1.41%
8 | Nc1c(-c2cccs2)cnn1-c1nc(-c2ccc(F)cc2)cs1 | -11.5%
9 | COc1ccc(-c2n[nH]c(=S)n2CC(C)C)cc1 | -17.2%
10 | CN(C)CCCN(C(=O)c1ccc(C(=O)c2ccccc2)cc1)c1nc2cc3c(cc2s1)OCCO3 | 2.4%
11 | Cn1cc(C(=O)c2ccccc2C(=O)O)cc1C(=O)C(Cl)(Cl)Cl | 1.33%
12 | C=CCNC(=S)NNC(=O)c1cccc2ccccc12 | -8.25%
13 | CN(c1ccccc1)S(=O)(=O)c1ccc(C(=O)OCC(=O)NCc2cccs2)cc1 | -2.53%
14 | CCN1C(=O)N[C@@H](c2cccc(C(F)(F)F)c2)C(C(=O)OC)=C1C | -2.1%
15 | CCN1C(N(C)CCc2cccs2)=N[C@@H](c2ccccc2)C(C(=O)OC)=C1C | -2.75%
16 | C=CC[C@@H](Cc1ccc(F)cc1)C(=O)OC[C@H]1CCCN1C(=O)[C@@H](CC=C)CC(=O)N[C@@H](CO)Cc1ccccc1 | -0.18%
17 | O=C(SCC(O)C(O)CS)c1cccs1 (stereo not given) | -1.44%
18 | COc1ccc(C(=O)NN=C2CCCC2)c(OC)c1 | -0.32%
19 | O=C(C1CCC1)N1CCc2cc(S(=O)(=O)N3CCCCC3)ccc21 | -8.32%
20 | O=C(C1CCCCC1)N1CCc2ccccc21 | 0.1%
21 | O=C(Nc1ccncc1)c1cc(-c2cccc(Br)c2)nc2ccccc12 | -13.1%
22 | CCn1nc(NS(=O)(=O)c2ccc([N+](=O)[O-])cc2)c2cc3cc(C)ccc3nc21 | 2.04%
23 | COc1cccc(C(=O)OC(C)C(=O)Nc2ccc3c(c2)OCO3)c1 (stereo not given) | -7.8%
24 | COc1ccc(-n2nc(C(=O)NCC(=O)N3CCCCCC3)c3ccccc3c2=O)cc1OC | -4.92%

Row | Compound | inhibition
25 | COc1ccc(Cn2cnc3c(N)c(C)c(C)cc32)cc1 | -12.4%
26 | COC(=O)CSc1nc(SCc2ccccc2Cl)nc2c1CCCC2 | -6.09%
27 | CN(C)c1nc(SCc2ccccc2Cl)nc2c1CCCC2 | 20.2%
28 | CC(C)OC(=O)c1nnn(-c2nonc2N)c1CN1CCCCCC1 | -9.91%
29 | Cc1ccc(OCc2cc(C(=O)NCCn3cccn3)no2)cc1C | 10.8%
30 | COc1ccc(C(=O)NC(NC(=S)Nc2ccc(S(N)(=O)=O)cc2)C(Cl)(Cl)Cl)cc1 (stereo not given) | -5.71%
31 | Oc1ccc(C2=CCNCC2)cc1O | -1.15%
32 | CN1c2ccc([N+](=O)[O-])cc2N(C)C1(C)c1ccccc1 (stereo not given) | -1.96%
33 | CN1c2ccccc2N(C)C1(C)c1ccccc1 | 4.29%
34 | Cc1cc(C=C2C(=O)N(C)C(=S)N(C)C2=O)c(C)n1-c1cccnc1 | -1.48%
35 | Cc1cc(/C=C2/SC(=S)N(c3cccc(Cl)c3)C2=O)c(C)n1-c1cccnc1 | 59.7%
36 | COc1cccc(CCc2nnc(CCC(=O)N3CCN(Cc4ccccn4)CC3)o2)c1 | -0.82%
37 | COc1ccccc1C(=O)c1c(C)c(CCC#N)n2ccccc12 | 2.58%
38 | O=C(COC(=O)C12CC3CC(CC(C3)C1)C2)N1CCN(S(=O)(=O)c2ccccc2)CC1 | 6.15%
39 | CN(C1CCCCC1)S(=O)(=O)c1ccc(SCC(=O)NC(C)(C)C)nc1 | -0.68%
40 | CN1CCN(Cc2cc(Cl)c3cccnc3c2OC(=O)c2cccs2)CC1 | -8.53%
41 | CN(C)C(=O)Oc1c(Cl)cc(Cl)c2cccnc12 | 0.5%
42 | CN1C(=O)CC(N2CCN(CCN=CC3=C(O)CC(C)(C)CC3=O)CC2)C1=O (stereo not given) | 9.46%
43 | O=C(CS(=O)(=O)Cc1ccccc1)Nc1ccc(Br)cc1F | -10.1%
44 | COn1c2c(c3c4no[n+]([O-])c4ccc31)CCCC2 | 12.5%
45 | CCOC(=O)c1c(C)n(OC)c2ccc3c(no[n+]3[O-])c12 | -8.43%
46 | Cc1ccc2[nH]c(=O)c(CN(CC3CCCO3)C(=O)c3ccncc3)cc2c1 (stereo not given) | 4.74%
47 | CCCCCNc1nc(NCCCO)c(C#N)c2c1CN(C)CC2 | 1.69%
48 | CN1CCc2c(C#N)c(N3CCCCC3)nc(NCc3ccccc3)c2C1 | 8.6%

Row | Compound | inhibition
49 | CC(=O)NC(C)(CC(=O)c1ccccc1)c1ccccc1 (stereo not given) | -8.86%
50 | S=C(NCCCN1CCOCC1)N(Cc1ccccc1)Cc1ccccc1 | -1.92%
51 | C=CCSc1nn2c(=O)c3ccccc3nc2s1 | 66.1%
52 | Cc1ccccc1Nc1nn2c(=O)c3ccccc3nc2s1 | 4.93%
53 | Cc1nc(SCC(C)C)[nH]c(=O)c1Cc1ccccc1 | -4.67%
54 | O=C(OCc1nnc(-c2ccccc2)o1)c1ccccc1 | 3.86%
55 | O=C(OCc1nnc(-c2ccccc2)o1)c1ccc([N+](=O)[O-])s1 | 63.8%
56 | COc1ccc(OC)c(NC2=NCCCS2)c1 | -1.69%
57 | COc1ccc(C(CNC(=O)C(=O)NC2CCCCC2)N2CCN(C)CC2)cc1 (stereo not given) | -12.6%
58 | COc1ccc(OC)c(N2Cc3ccccc3C2)c1 | 3.42%
59 | COc1ccccc1NC(=O)Nc1nc(CC(=O)NCc2c(F)cccc2F)cs1 | 29.2%
60 | COc1ccccc1CC(=O)N1CCN(c2ccccc2F)CC1 | 3%
61 | O=C(Nc1cccc(S(=O)(=O)N2CCOCC2)c1)c1cc(=O)[nH]c2ccccc12 | -2.49%
62 | CN(C)Cc1nc2ccccc2c(=O)n1CC#N | -2.77%
63 | N#CCn1c(Cc2ccccc2)nc2ccccc2c1=O | -1.48%
64 | CCOCCc1nnc(NC(=O)CS(=O)(=O)c2ccc(C)cc2)s1 | -7.28%
65 | COc1ccccc1CN1CCC(n2nccc2NC(=O)CCCc2ccccc2)CC1 | 3.32%
66 | CCOC(=O)C1=C(CSc2nc3c(cc2C#N)CN(C)CC3)OC(N)=C(C#N)C1c1ccc(Cl)cc1 (stereo not given) | -0.9%
67 | COc1ccc(C(CC(=O)NCCCN2CCOCC2)NS(=O)(=O)c2ccc(C)cc2)cc1 (stereo not given) | -3.32%
68 | Cc1ccc(NC(=O)C2CCN(c3cnccn3)CC2)cc1 | -0.63%
69 | CCCc1ccc(NC(=O)C2CCCN(c3cnccn3)C2)cc1 (stereo not given) | 3.51%
70 | COc1ccc(NC(=O)C2CCCN2S(=O)(=O)c2ccc3c(c2)CCC(=O)N3)cc1 (stereo not given) | -21%
71 | CCCn1c(CCc2ccccc2)nnc1SCC(=O)N1CCCC1 | -5.53%
72 | C[C@]12CCC(=O)C=C1CC[C@@H]1C2[C@H](O)C[C@]2(C)C(=O)CCC12 (stereo not given in full) | 2.16%

Row | Compound | inhibition
73 | Cc1cc(NC(=O)c2cc(-c3cccnc3)nc3c(C)c(C)ccc23)no1 | 2.95%
74 | Cc1nnc(NC(=O)c2cc(-c3ccncc3)nc3c(C)cccc23)s1 | 9.24%
75 | CCN(CC)S(=O)(=O)c1cccc(-c2n[nH]c(=S)n2CC(C)C)c1 | 4.49%
76 | COC(=O)N(NC(=O)C(O)(CCC(C)C)CCC(C)C)c1ccccc1 | 2.67%
77 | CCOC(OCC)P(=O)(C(C)C)C(C)C | -4.61%
78 | Cc1ccc(-c2nnc3c(C(F)(F)F)nc4ccccc4n23)cc1 | 0.23%
79 | Cc1cc(-c2cc(-c3ccc(Cl)cc3)on2)nc(NC2CCCC2)n1 | 31.4%
80 | CC(C)c1cc(-c2cc(-c3ccccc3)on2)nc(NC2CCCC2)n1 | 5.62%
81 | CCCCN(C)C(=O)CC(NS(=O)(=O)c1ccc(NC(C)=O)cc1)C(C)C (stereo not given) | 0.04%
82 | Cc1ccc(-n2nnnc2CNC(=O)c2ccc(Br)o2)cc1C | 11.2%
83 | O=C(NCc1nnnn1-c1ccc(Cl)cc1)c1ccc(Br)o1 | -0.54%
84 | O=C(O)C1C2C=CC(C2)C1C(=O)NCc1ccc(Cl)cc1Cl (stereo not given) | 7.08%
85 | Oc1ccccc1-c1cc(C(F)(F)F)nc(-c2ccccc2)n1 | 6.24%
86 | Oc1ccccc1-c1cc(C(F)(F)C(F)F)nc(-c2ccccc2)n1 | 12.1%
87 | Cc1cc(C)nc(/N=C(\N)Nc2cc([N+](=O)[O-])ccc2C)n1 | 1.78%
88 | COc1ccc(C)cc1N/C(N)=N/c1nc(C)cc(C)n1 | 5.92%
89 | CC(=O)N/C(=C\c1ccccc1)C(=O)OCC(=O)NC(C)C12CC3CC(CC(C3)C1)C2 (stereo not given) | 10.4%
90 | O=C(CCC(=O)OCc1ccc([N+](=O)[O-])cc1)Nc1ccccc1Cl | -11.9%
91 | CC(C)(C)NC(=O)C(=O)NNC(=O)c1ccccc1 | -5.28%
92 | CC(C)(C)c1ccc(C(=O)NNC(=O)c2ccc(Cl)cc2)cc1 | -6.43%
93 | Cc1cc(C)c(S(=O)(=O)c2cc(F)ccc2C)c(Cl)n1 | 6.18%
94 | Cc1cc(/C([O-])=C(/C(=S)Nc2ccccc2)[n+]2ccccc2)c(C)n1-c1ccccc1 | 38.1%
95 | Cc1cc(/C([O-])=C(/C(=S)Nc2ccc(F)cc2)[n+]2ccccc2)c(C)n1-c1ccc(F)cc1 | -9.36%
